Reference: the supplement of paper PMC6555819

How the values were obtained:
Test in all cases: PBM binding z-score (relative to random genomic background probes); higher = stronger binding; sequences stand for … in GC…GCGATTGACAGCGTAGAATGAAGG
[1] = system: RARb homodimer (NR concentration 270 nM)
Method in brief: (§1)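 Ligand-free nuclear receptor dimers were applied to custom Agilent 4×180K protein-binding microarrays whose double-stranded probes carried direct-repeat seeds, single-nucleotide variants, half-site ablations and random human genomic background sequences in 34-nt variable regions. Incubation lasted 1 h. Binding z-scores were computed against the random background probes from regression-normalized fluorescence.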

[2] = system: RARg:RXRa (NR concentration 270 nM, RXRa partner concentration 90 nM)
Method in brief: as §1

[3] = system: RARg homodimer (NR concentration 270 nM)
Method in brief: as §1

[4] = system: RXRa DBDmut IVT, anti-RXR (DBD mutation: RXRa K156A/R161A, NR concentration 90 nM)
Method in brief: as §1

[5] = system: RXRa homodimer (NR concentration 180 nM)
Method in brief: as §1

[6] = system: THRa:RXRa (NR concentration 90 nM, RXRa partner concentration 90 nM)
Method in brief: as §1

[7] = system: THRa homodimer (NR concentration 90 nM)
Method in brief: as §1

[8] = system: VDR homodimer (NR concentration 270 nM)
Method in brief: as §1

Sequence	PBM binding z-score [1]	PBM binding z-score [2]	PBM binding z-score [3]	PBM binding z-score [4]	PBM binding z-score [5]	PBM binding z-score [6]	PBM binding z-score [7]	PBM binding z-score [8]
AGAATGAGGTTATTACGATCAGGGAATTGCGGTC	1.07	1.35	1.1	2.37	2.06	2.44	0.982	1.6
CAGCCTAGGTTAGGGCCAGTATAGGAGGAACGTT	0.216	0.0888	0.349	-0.851	0.0782	-0.0554	-0.75	-0.636
CAGCCTAGGTCAGGGCCAGTATCGGAGGAACGTT	2.85	3.16	4.2	-0.106	1.55	1.96	0.58	-0.476
CAAATTAGGTCACCGGAAGGTCAAAGTCCGCATG	5.53	8.32	7.57	2.34	6.18	4.78	3.89	3.8
TCTTGTAGATTAATAGAGGTTAAGAAAGTGCGCT	1.51	0.95	0.856	1.23	1.66	1.81	-0.0934	0.699
TCGAGTAGGTTACCAATGGGGCATTCATCTTTCT	0.835	1.03	0.586	0.151	0.759	0.223	-0.282	-0.179
CCTCGGAGGAAAACAGGAGGTCAGAGCTGCCAGA	2.81	1.32	1.3	-0.428	1.63	2.06	0.595	0.405
GATACAGGGTCAGCTAGAGGCCGGAGTATGGAAA	3.18	5.66	4.38	1.07	4.04	2.7	0.265	0.333
CAAACTAGGTCAAGAGGTCAAAGACCGCTTCCCG	5.76	8.18	7.8	2.18	8.47	4.39	2.18	3.76
CCAGAGAGGTGAAAGGTAACTCAGTCTGGTACGC	1.42	2.57	1.44	0.39	3.56	2.1	0.391	0.0875
ATACCAAGGTGATCGTGAGGGCGTTGATACTAAC	1.07	0.664	0.461	0.501	0.36	2.16	1.23	1.36
CCAGACAGGTGAAAGGTTACTCAGTCTGGTACGC	1.91	3.02	1.52	0.385	4.22	1.72	0.13	0.149
CGTCGAAGGTCAAGGTCAGTGAAAGAGACTCGAA	5.05	6.76	7.33	2.59	6.08	3.98	2.07	1.98
GCGACTGGGGCATCAGCAGGTTGCCATAACTTAA	0.046	-0.0231	-0.244	-0.343	-0.273	-0.00785	-0.582	-0.425
ATACCAAGGTGATCGTGAGGCCGTTGATACTAAC	0.758	0.629	0.127	0.132	0.254	2.05	1.14	0.643
AGTAAAAGTTCATCTAGGTAACGTAAGATATGCT	3.63	4.68	5.23	4.63	3.77	3.05	0.0912	4.83
CAAACTAGGTCACAGAGATCAAAGTCCGTGCGTA	3.1	4.52	4.87	1.59	3.84	3.28	1.27	0.964
CGAACTAGGTCTAGGACAGTGAATCTCCGCACGC	-0.234	-0.33	-0.233	0.104	-0.217	0.316	0.0986	-0.409
TCTATTAGTTGAAGGGCGACCGACGAGTCCGTTT	0.596	0.105	-0.00665	1.84	0.439	0.0101	0.203	1.32
CGTCCAAGGTCAGAGAGGTCGGTGAATGCCGAGT	4.09	4.84	5.91	2.7	3.93	3.66	1.38	3.09
TCTATTAGTTGCTTAGGGCAACCGAAACAGCGGA	0.716	0.433	0.547	1.23	0.549	0.996	0.379	0.236
TCTTGTAGATCAAAGGTGAAGAAAGCCGAAGCCT	0.902	0.905	0.395	0.392	1.75	0.776	-0.461	-0.594
ATATGTAGGTTACATCCGGGTAATTCAGGCTATG	0.673	1.08	1.06	0.788	0.887	2.3	0.727	0.278
CGATCTAGGTCATTGACAGGACAGTGAATAGTAA	2.8	4.48	4.41	2.67	2.41	3.11	1.21	1.49
CCAGACAGGTGAGAACGTAACTCAGCCTCGATTA	0.118	0.404	0.33	0.242	0.378	-0.0328	0.361	0.202
CAAGCTAGGTCAAGGTCAAAGTCGGTTTGTGCCA	4.92	6.04	6.71	2.89	5.73	4.39	3.51	4.44

Sequence	PBM binding z-score [1]	PBM binding z-score [2]	PBM binding z-score [3]	PBM binding z-score [4]	PBM binding z-score [5]	PBM binding z-score [6]	PBM binding z-score [7]	PBM binding z-score [8]
ACTATTATTTGAGACGAGGGCAACCGATAGGTTG	1.51	0.808	0.929	1.03	0.916	1.12	1.07	1.75
CCAACTGGGCCATCAGGTCATTGATATCAACGTT	2.79	2	2.2	0.763	1.46	3.19	3.32	2.04
CGAACTAGGTCATTGACAGGACAGTAAATAGTAA	2.73	4.76	4.54	2.6	2.84	2.74	0.723	1.03
CCTTACGGGTCCCGAGGTTATAGCACGACGAGCG	0.515	0.416	0.388	-1.34	0.999	1.1	0.132	0.162
TCGAGTTGGTTAGGGGCATTCAGAATGGCGTCGA	0.661	-0.158	-0.398	1.95	0.163	0.835	0.169	3.32
TAGCCTAGGTCTTGCGGGCCAGTATAGTGTCGGC	-0.413	-0.507	-0.639	-1.09	-0.623	-0.606	-1.12	-1.13
CCGACTGGGGCAAAGATTACCATACTCAGTACGA	-0.379	0.0799	0.405	0.314	-0.0917	-0.407	-0.518	-0.37
TCTTGTAGATCACCAGGAGGTTAAGAAAGATCGA	0.751	1.15	0.275	0.396	1.14	1.01	-0.466	0.109
CGTACTGGGCCAAAGGTCATTGATTCCAATGCTC	4.66	5.89	4.65	1.3	6.26	3.6	0.976	2.28
TGAATGAGGTTATAACATCAGGGAACGTTGCAAA	-0.0288	1.33	0.791	0.901	2.09	1.78	-0.00143	0.537
ATCGCAAGGTCGAGGTGAGTATAGAGAAAGGGAA	1.76	2.55	2.56	0.563	2.35	2.62	0.694	0.322
CCGACTGGGGCAAGGCTACCATAACGCACAGCCA	0.53	0.348	0.614	-0.842	0.0101	-0.203	-0.4	-0.136
CGTCCAAGGTCAATCCTAGGTCAGTGAAAGCATT	5.21	7.69	6.57	3.57	5.38	4.72	3.63	3.06
TCAGCCAGGTGAAGGTAACTCAGGTACGCAGTCG	0.236	0.119	-0.0268	0.397	0.607	1.8	0.391	-0.347
CGAACGAGGGCATGAGTTGATAGCAAATGCCGAT	0.843	1.54	2	2.58	1.17	1.48	-0.132	2.02
GCTAGTAGATCAAGGTTAAGAAAGACTAAGCTAA	0.204	0.392	0.168	-0.105	0.832	1.01	-0.473	-0.442
ATATGTAGGTTAGCTGCGGTCATTCAGACTAGGC	2.02	1.43	1.83	0.343	0.968	4.05	0.202	0.904
TAGCCTAGGTCATTCAGGGGCCAGTACAGAAAGC	3.28	5.87	4.35	1.94	2.7	3.4	0.784	1.56
AGTCAAAGTGCAGGACGAGGTAACGTAAAGCACG	0.382	0.878	1.15	-0.269	0.45	2.23	0.449	0.0328
GCGACTTGGGCAAAGCAGGTTACCATAAGGTTGG	-0.0673	-0.0478	-0.407	-0.506	0.218	1.39	-0.348	-0.774
ACTTACGGGTCAATGAGGTTATAGCACGCGTATA	3.59	5.05	4.75	2.58	6.03	4.16	1.57	3.35
CTCGAAAGGTCGGTTGAGGTGAGTATACGGATAA	2.15	2.63	2.54	0.556	1.95	5.09	1.33	0.68
GCAGACGGGTGAAACGCAGGTAACTCAGGGTGGC	-0.28	0.482	-0.283	-1.07	0.49	1.3	-0.706	-0.68
ATCTCTAGGAAAAAGTTCAGTGAATCCCGAGGAT	1.74	1.01	1.4	0.393	0.399	0.0597	-0.127	1.42
GCTCGGAGAACAAGGTCAGAGCTTTGTCCGTAGA	2.36	2.39	2.24	0.418	2.16	2.58	0.95	0.151
CAAACTGGGTCAAAGGTCAAAGTCGAGCCAACCA	5.2	8.56	7.31	2.55	10.1	4.51	1.31	3.12
